Data on 16 compounds can be found in ChEMBL document CHEMBL1961873, “Compounds: GSK PKIS; Assays: Nanosyn kinase panel” (2012).

Several values for one entry are separate records, joined by “and”; a condition that tells them apart may be missing. Equal entries are not always repeated.

Assay [1] has as its target Fibroblast growth factor receptor 4 (Homo sapiens) (UniProt P22455). The note with it: at 1 µM.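 Also: reported figure is the averaged percent inhibition of FGFR4, from the GSK PKIS kinase screening panel.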
The target of assay [2] is Tyrosine-protein kinase Fgr (Homo sapiens) (UniProt P09769). The note with it: at 0.1 µM.
Tyrosine-protein kinase Fgr (Homo sapiens), sequence (P09769 2-529 limits assumed): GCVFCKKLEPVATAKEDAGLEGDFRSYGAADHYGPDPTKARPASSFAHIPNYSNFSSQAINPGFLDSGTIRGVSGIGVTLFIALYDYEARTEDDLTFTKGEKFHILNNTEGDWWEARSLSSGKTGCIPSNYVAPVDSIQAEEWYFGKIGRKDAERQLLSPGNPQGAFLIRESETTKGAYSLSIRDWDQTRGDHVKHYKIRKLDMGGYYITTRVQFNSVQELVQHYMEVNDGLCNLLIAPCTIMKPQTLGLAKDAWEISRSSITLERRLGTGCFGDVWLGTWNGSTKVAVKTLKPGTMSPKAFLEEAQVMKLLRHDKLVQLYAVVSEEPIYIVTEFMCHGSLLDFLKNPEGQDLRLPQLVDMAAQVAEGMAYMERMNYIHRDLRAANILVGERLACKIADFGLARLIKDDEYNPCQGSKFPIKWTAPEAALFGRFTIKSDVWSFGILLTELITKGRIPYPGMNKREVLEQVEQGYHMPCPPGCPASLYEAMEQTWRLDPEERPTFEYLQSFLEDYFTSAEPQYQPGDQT
Assay [3] shares this target. The note with it: at 1 µM.
In assay [4] the target is Vascular endothelial growth factor receptor 1 (Homo sapiens) (UniProt P17948). The note with it: at 0.1 µM.
Vascular endothelial growth factor receptor 1 (Homo sapiens), sequence (P17948 whole entry): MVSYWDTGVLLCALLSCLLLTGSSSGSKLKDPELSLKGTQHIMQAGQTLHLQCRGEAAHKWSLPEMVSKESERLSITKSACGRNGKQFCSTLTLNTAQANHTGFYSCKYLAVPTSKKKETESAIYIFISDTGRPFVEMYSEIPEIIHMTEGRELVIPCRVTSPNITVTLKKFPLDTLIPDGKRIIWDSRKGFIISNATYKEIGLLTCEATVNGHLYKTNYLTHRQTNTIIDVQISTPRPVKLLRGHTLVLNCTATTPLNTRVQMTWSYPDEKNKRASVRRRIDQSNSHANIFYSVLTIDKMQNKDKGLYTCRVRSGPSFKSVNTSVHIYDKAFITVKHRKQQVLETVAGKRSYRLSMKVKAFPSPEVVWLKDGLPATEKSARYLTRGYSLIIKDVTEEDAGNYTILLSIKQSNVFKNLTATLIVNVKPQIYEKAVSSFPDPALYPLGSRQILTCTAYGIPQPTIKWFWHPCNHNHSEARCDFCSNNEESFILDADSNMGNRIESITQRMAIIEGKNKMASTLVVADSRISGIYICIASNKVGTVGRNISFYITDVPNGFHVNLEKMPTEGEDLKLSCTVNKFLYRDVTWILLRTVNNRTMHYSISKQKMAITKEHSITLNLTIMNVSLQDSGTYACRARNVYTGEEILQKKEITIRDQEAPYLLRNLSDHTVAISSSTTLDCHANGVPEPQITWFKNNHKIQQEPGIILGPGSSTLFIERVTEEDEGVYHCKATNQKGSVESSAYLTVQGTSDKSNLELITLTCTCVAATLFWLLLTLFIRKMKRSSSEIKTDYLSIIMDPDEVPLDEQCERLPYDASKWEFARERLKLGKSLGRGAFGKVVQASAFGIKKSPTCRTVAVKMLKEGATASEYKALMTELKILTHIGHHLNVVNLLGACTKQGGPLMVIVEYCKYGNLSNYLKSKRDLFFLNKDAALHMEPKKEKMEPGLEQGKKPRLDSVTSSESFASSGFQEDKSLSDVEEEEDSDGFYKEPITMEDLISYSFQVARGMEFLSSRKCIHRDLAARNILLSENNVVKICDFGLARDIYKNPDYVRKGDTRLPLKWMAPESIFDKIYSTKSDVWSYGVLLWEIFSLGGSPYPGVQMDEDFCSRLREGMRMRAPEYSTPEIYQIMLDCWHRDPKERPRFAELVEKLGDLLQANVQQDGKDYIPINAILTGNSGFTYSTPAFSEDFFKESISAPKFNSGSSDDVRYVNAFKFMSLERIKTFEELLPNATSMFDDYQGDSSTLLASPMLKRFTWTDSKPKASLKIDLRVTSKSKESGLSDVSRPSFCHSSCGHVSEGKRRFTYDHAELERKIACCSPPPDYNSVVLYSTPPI
For assay [5] the target is unchanged. The note with it: at 1 µM.
The target in assay [6] is Receptor-type tyrosine-protein kinase FLT3 (Homo sapiens) (UniProt P36888). The note with it: at 0.1 µM.
Assay [7] has the same target. The note with it: at 1 µM.
In assay [8] the test system is T1, Receptor-type tyrosine-protein kinase FLT3 (Homo sapiens), P36888 [D835Y].
T1 sequence (whole entry): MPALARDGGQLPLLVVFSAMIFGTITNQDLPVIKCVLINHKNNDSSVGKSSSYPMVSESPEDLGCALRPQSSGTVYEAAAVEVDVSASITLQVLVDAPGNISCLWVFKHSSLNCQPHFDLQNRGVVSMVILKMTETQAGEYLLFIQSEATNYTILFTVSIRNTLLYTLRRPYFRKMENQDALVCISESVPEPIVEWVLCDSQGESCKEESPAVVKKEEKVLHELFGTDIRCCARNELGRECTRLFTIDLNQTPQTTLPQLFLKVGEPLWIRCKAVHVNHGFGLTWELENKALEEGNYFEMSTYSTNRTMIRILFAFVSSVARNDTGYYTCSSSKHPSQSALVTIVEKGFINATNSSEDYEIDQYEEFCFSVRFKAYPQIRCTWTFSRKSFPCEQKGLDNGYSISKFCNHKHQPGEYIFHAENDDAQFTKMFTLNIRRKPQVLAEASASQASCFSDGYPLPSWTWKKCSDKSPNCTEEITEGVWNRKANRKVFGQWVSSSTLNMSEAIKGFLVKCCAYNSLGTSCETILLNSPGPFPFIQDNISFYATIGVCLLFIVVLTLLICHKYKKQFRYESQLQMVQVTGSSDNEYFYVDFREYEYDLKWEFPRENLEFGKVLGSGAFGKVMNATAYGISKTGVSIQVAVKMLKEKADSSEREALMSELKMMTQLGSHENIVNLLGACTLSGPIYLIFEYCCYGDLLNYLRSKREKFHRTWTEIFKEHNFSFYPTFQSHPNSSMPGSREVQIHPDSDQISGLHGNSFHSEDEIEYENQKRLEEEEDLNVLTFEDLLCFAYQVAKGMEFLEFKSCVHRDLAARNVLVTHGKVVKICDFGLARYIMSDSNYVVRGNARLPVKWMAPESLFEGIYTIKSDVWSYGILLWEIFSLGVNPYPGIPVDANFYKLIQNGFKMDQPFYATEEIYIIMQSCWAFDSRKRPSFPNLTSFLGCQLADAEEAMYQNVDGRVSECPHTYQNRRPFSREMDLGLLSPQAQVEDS
The note with it: at 0.1 µM.

Assay [9] concerns the target Non-receptor tyrosine-protein kinase TYK2 (Homo sapiens) (UniProt P29597). The note with it: at 1 µM.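 Also: values are mean percent inhibition of TYK2 kinase.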
Assay [10] concerns the target T2, Tyrosine-protein kinase receptor TYRO3 (Homo sapiens) (UniProt Q06418).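 Also: reported percentages are averaged inhibition values of TYRO3 kinase activity.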
T2 sequence (whole entry): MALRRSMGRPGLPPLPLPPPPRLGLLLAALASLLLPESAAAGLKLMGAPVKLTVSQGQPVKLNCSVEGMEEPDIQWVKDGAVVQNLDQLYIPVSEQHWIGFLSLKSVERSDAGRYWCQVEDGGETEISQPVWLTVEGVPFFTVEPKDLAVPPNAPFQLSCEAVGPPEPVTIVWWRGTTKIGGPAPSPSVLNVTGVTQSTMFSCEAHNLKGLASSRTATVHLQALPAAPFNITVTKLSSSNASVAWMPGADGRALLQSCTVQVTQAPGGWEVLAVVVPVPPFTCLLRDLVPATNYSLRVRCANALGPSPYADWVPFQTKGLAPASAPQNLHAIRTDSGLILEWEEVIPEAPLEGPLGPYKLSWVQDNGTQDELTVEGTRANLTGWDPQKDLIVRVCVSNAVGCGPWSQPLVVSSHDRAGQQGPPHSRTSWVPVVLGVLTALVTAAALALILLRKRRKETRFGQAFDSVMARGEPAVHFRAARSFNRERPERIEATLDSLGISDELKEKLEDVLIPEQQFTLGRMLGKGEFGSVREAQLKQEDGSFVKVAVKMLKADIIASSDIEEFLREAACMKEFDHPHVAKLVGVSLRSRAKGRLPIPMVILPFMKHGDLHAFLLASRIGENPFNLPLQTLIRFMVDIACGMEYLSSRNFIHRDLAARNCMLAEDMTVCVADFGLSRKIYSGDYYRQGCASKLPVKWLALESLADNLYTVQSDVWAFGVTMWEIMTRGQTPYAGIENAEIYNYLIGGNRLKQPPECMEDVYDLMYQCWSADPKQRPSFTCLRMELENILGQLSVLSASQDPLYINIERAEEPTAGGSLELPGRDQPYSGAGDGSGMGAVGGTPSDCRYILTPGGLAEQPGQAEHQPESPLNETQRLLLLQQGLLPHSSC
The note with it: at 0.1 µM.

Non-receptor tyrosine-protein kinase TYK2 (Homo sapiens), sequence (P29597 whole entry): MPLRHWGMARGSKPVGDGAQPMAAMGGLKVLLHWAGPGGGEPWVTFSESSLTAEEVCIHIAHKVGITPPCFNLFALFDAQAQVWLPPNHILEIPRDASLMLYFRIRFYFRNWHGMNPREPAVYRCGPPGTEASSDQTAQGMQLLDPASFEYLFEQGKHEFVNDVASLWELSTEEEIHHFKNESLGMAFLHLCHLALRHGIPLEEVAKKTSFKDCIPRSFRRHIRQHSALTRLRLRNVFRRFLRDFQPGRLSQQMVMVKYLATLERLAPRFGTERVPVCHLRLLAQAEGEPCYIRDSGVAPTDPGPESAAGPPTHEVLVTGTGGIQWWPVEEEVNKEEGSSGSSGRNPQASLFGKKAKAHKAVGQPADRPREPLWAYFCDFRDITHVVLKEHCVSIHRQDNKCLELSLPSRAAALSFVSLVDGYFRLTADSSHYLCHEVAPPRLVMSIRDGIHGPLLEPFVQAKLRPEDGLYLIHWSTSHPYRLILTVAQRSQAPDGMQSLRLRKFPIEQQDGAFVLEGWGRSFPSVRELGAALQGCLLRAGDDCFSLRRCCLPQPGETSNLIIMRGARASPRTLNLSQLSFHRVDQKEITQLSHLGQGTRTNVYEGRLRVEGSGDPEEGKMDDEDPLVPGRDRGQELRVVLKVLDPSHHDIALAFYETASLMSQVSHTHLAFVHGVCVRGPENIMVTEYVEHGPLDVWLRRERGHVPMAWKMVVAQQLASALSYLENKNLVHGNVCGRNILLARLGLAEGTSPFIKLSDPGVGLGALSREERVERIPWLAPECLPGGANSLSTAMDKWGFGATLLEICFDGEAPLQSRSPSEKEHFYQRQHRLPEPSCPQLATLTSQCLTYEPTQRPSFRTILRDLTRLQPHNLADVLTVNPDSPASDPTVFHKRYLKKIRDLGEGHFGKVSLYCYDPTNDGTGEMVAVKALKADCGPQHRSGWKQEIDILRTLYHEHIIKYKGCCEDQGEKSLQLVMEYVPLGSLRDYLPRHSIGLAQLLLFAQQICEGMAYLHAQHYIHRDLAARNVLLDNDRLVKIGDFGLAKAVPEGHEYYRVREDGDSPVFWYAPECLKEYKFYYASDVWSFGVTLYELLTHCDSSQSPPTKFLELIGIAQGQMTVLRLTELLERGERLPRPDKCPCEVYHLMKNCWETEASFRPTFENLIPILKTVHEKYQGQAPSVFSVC
Fibroblast growth factor receptor 4 (Homo sapiens), sequence (P22455 22-802 limits assumed): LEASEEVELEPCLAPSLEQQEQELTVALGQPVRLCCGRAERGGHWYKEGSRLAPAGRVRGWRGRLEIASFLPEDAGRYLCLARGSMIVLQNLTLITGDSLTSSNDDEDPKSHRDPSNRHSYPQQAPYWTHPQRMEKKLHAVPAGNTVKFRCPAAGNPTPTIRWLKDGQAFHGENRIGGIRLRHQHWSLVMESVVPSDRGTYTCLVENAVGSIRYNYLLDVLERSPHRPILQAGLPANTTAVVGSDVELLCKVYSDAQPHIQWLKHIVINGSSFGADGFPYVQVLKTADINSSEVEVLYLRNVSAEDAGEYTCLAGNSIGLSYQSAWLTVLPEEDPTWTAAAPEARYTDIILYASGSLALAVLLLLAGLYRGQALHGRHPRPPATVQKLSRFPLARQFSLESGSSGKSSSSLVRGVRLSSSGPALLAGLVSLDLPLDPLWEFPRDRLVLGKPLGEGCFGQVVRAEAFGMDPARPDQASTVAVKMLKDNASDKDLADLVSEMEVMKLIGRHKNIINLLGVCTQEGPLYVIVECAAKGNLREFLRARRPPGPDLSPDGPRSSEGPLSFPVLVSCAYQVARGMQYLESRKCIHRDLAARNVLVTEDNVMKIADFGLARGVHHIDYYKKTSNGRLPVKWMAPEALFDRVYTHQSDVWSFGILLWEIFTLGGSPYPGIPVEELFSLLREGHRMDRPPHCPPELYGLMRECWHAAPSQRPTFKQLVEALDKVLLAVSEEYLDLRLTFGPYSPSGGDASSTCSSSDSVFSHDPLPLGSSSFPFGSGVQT

As for `Cc1nnc(-c2cccc(-c3ccc(C(=O)NCC4CC4)cc3)c2)o1`, the inhibition was determined as 0.59% in assay [1]; 5.74% in assay [2]; 2.02% in [3]; 3.18% in assay [4]; 1.49% in [5]; 1.38% in assay [6]. In addition, the inhibition in [7] was 4.66%; in assay [8], -2.89%; in assay [9] it was -4.07%; in assay [10], 4.15%.

On to `CN1CCC(n2cnc(-c3ccc(F)cc3)c2-c2ccnc(NCCO)n2)CC1`, for which the inhibition in assay [1] worked out at 0.38%; in assay [2] it was 5.33%; in [3], 2.78%; in [4], 1.32%; in assay [5], 3.27%; in [6], 1.5%. Also, the inhibition was 5.56% in assay [7], -2.58% in assay [8], -4.71% in assay [9] and 3.69% in assay [10].

Take `CN1CCN(Cc2ccc(-c3cc4ncnc(Nc5ccc(OCc6cccc(F)c6)c(Cl)c5)c4s3)o2)CC1`: the inhibition was 0.2% and 1% in assay [1]; 5.67% and 10.9% in [2]; 30.3% and 30.1% in [3]; 0.35% and 1.57% in [4]; 3.76% and 1.58% in assay [5]; 3.12% and 0.52% in [6]. The inhibition in assay [7] was 1.99% and 2.76%; in [8], -3.92% and 0.13%; in [9], -7.87% and -0.75%; in assay [10], 2.09% and 4.83%.

As to `O=C(O[C@H]1CN[C@H](C#Cc2cc3ncnc(Nc4ccc5c(cnn5Cc5ccccc5)c4)c3s2)C1)N1CCOCC1`, the inhibition in [1] is 0.38%; in assay [2] it was 2.54%; in [3], 11.2%; in assay [4], -2.71%; in assay [5] it was 0.04%; in assay [6], -2.76%. The inhibition was -3.41% in assay [7], -5.14% in [8], 1.01% in [9] and -0.42% in assay [10].

Consider `CNC(=O)c1cncc(/C=C/c2ccccc2C)c1`, for which the inhibition was -0.62% in assay [1]; 5.41% in assay [2]; 9.23% in [3]; 1.31% in assay [4]; 0.49% in [5]; 1.85% in assay [6]. In addition, the inhibition in [7] is 1.3%; in assay [8], -2.2%; in assay [9], -3.23%; in assay [10], 3.13%.

`COc1cc(N2CCN(C(C)C)CC2)ccc1Nc1nc(Nc2cccc3ncccc23)c2cc[nH]c2n1`: the inhibition was 0.41% in [1]; -0.04% in assay [2]; 3.16% in assay [3]; 1.51% in assay [4]; 0.56% in assay [5]; 0.08% in [6]. For the same compound, the inhibition in assay [7] is 1.34%; in [8], 1.05%; in assay [9], 2.42%; in [10], -2.4%.

On to `COc1cc(N2CCN(C(C)C)CC2)ccc1Nc1nc(Nc2cccc(F)c2C(=O)O)c2cc[nH]c2n1`, for which the inhibition was determined as 3.72% in assay [1]; 4.76% in assay [2]; 4% in assay [3]; 1.38% in [4]; 1.96% in [5]; 0.4% in assay [6]. Besides, the inhibition is 10.3% in [7], 0.23% in [8], -2.8% in assay [9] and 2.73% in assay [10].

Regarding `OCCCNc1nccc(-c2c(-c3ccc(F)cc3)nn3cc(C(F)(F)F)ccc23)n1`, the inhibition worked out at 0.98% in assay [1]; 2.9% in [2]; 8.24% in assay [3]; 1.4% in assay [4]; 3.41% in [5]; 1.66% in assay [6]. In addition, the inhibition in assay [7] was 3.11%; in assay [8], -1.23%; in assay [9], -1.77%; in [10] it was 1.9%.

As to `NS(=O)(=O)c1ccc(N/N=C2\C(=O)Nc3ccc(C(=O)NCc4ccncc4)cc32)cc1`, the inhibition in assay [1] turned out to be 2.18%; in assay [2], 4.24%; in assay [3], 12.5%; in [4], 2.5%; in assay [5], 10.3%; in assay [6] it was 2.9%. Also, the inhibition in assay [7] stood at 11.4%; in assay [8], 3.79%; in assay [9], 0.98%; in assay [10], 2.32%.

Turning to `COC(=O)Nc1nc2cc(Oc3ccc(NC(=O)Nc4ccccc4)cc3)ccc2[nH]1`, the inhibition in assay [1] is -0.59%; in assay [2], 4.41%; in assay [3], 3.18%; in assay [4] it was 16.5%; in [5], 22.1%; in assay [6], 5.43%. In addition, the inhibition is 14.2% in [7], -4.53% in [8], -1.49% in assay [9] and 1.8% in [10].

As for `CN(C)CCNC(=O)Nc1ccc(N(C)c2ccnc(Nc3ccc(CS(C)(=O)=O)cc3)n2)cc1`, the inhibition in assay [1] stood at 2.84%; in [2], 1.07%; in assay [3], 9.57%; in assay [4], 4.18%; in assay [5], 8.87%; in assay [6], 16%. Further, the inhibition in assay [7] was 58.6%; in assay [8], -5.17%; in [9], -3.31%; in assay [10], 2.66%.

Consider `CS(=O)(=O)Nc1ccc(-c2cc(-c3ccccc3)cc(C(N)=O)c2N)cc1`, for which the inhibition in [1] is 1.17%; in assay [2] it was -1.31%; in assay [3] it was 1.01%; in assay [4], 1.22%; in assay [5], 1.42%; in assay [6] it was 6%. The inhibition was 4.94% in assay [7], -2.16% in assay [8], -2.96% in assay [9] and 0.01% in [10].

Take `CN(c1ccc(NC(=O)NCCN2CCOCC2)cc1)c1ccnc(Nc2ccc(CS(C)(=O)=O)cc2)n1`: the inhibition turned out to be 1.61% in assay [1]; 3.44% in assay [2]; 11.3% in assay [3]; 13.6% in assay [4]; 30.7% in assay [5]; 56.4% in assay [6]. Besides, the inhibition in assay [7] is 83.7%; in assay [8], 8.58%; in assay [9], -0.59%; in assay [10] it was 3.48%.

In the case of `CCCNc1cccc(-n2ncc3c(N/N=C/c4ccncc4)ncnc32)c1`, the inhibition came to 3.38% in assay [1]; 18.9% in assay [2]; 52% in assay [3]; 2.98% in assay [4]; 19.7% in assay [5]; 4.53% in assay [6]. Also, the inhibition stood at 17.6% in assay [7], 7.74% in [8], 4.3% in [9] and 5.05% in assay [10].

Regarding `CC(C)c1ccc(-c2cc(-c3c[nH]nc3-c3ccccn3)ccn2)cc1`, the inhibition was 0.16% in assay [1]; 0.18% in assay [2]; 1.8% in assay [3]; 0.29% in [4]; 6.12% in [5]; -2.11% in [6]. The inhibition was 2.26% in assay [7], 1.43% in [8], -0.96% in [9] and 1.06% in assay [10].

As for `NC(=O)c1ccc2c(-c3ccnc(NCCCO)n3)c(-c3ccc(F)cc3)nn2c1`, the inhibition turned out to be 1.22% in [1]; 3.07% in assay [2]; 12.1% in assay [3]; 3.74% in assay [4]; 3.53% in assay [5]; 4.12% in assay [6]. Further, the inhibition in [7] was 5.06%; in [8] it was 2.33%; in [9], -5.12%; in assay [10], 3.03%.

The term inhibition denotes the drop in the measured response relative to a control, in per cent.
